The source of these data is PubChem BioAssay AID2284358 (EPA ToxCast).

Results filed as inconclusive are left out. Calls of active or inactive are those of the source. The calls were made as follows: active = hit-call score of the fitted dose curve at least 0.9, where 1 is the maximum; inconclusive = response in the unintended direction; inactive = score below 0.9.

Sequence of zebrafish Retinoid X Receptor beta (RXRb), rxrba (gene 30530) (Q7SYN5 whole entry, looked up): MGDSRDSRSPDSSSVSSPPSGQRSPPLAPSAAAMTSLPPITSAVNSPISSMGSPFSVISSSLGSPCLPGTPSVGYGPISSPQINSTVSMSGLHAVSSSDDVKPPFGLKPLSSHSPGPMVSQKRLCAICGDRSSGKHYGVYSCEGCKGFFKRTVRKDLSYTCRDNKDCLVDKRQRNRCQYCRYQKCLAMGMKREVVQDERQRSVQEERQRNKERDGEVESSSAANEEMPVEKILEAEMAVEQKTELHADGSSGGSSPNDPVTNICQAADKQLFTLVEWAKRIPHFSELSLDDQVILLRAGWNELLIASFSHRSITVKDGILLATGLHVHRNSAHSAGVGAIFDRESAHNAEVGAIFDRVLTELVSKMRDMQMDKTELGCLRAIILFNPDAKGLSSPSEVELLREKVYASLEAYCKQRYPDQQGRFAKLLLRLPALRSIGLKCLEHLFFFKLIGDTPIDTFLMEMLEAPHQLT

The assay deals with zebrafish Retinoid X Receptor beta (RXRb), rxrba (gene 30530) (UniProt Q7SYN5). Nature of the assay: ATG_zfRXRb_EcoTox2: Attagene TRANS-FACTORIAL EcoTox-2 HepG2 Assay for zebrafish Retinoid X Receptor beta (RXRb). As for the experimental part:
ATG_EcoTox2 is a cell-based, multiplexed assay created by modifying the existing Attagene TRANS-FACTORIAL system to include a panel of nuclear receptors from some or all the following species: human (Homo sapiens), african clawed frog (Xenopus laevis), rainbow trout (Oncorhynchus mykiss), japanese medaka (Oryzias latipes), and zebrafish (Danio rerio). The ECOTOX2-FACTORIAL format uses HepG2, a human liver cell line, with measurements taken at 24 hours after chemical dosing in a 24-well plate. ATG_zfRXRb_EcoTox2 is one of 29 assay components calculated in the ATG_EcoTox2 assay. It is designed to make measurements of mRNA induction, a form of inducible reporter, as detected with fluorescence intensity signals by Reverse transcription polymerase chain reaction (RT-PCR) and Capillary electrophoresis technology.The assay endpoint ATG_zfRXRb_EcoTox2 was analyzed in the positive analysis fitting direction relative to DMSO as the negative control and baseline of activity. Using a type of inducible reporter, measures of mRNA for gain-of-signal activity can be used to understand the reporter gene at the transcription factor-level as they relate to the gene RXRb. Furthermore, this assay endpoint can be referred to as a primary readout, because this assay has produced multiple assay endpoints where this one serves a reporter gene function. […]
Human liver HepG2 cells are transiently transfected with multiple reporter transcription units (MRTUs) in 6-well plates using FuGene 6 reagent (Roche; 3 ml FuGene/1 mg DNA). […] A major difference between the CIS and TRANS system is that in CIS activities of endogenous TFs are measured, whereas the TRANS assay evaluates changes in activities of exogenous, chimeric NR-Gal4 proteins. […] The fragments were purified using Qiaquick PCR columns (Qiagen), analyzed on an ABI 3130xL genetic analyzer (Applied Biosystems) with peak positions identified by using a set of X-rhodamine (ROX)-labeled MapMarker1000 molecular weight standards (BioVentures). […]
On to `[Cl][Sn]([c]1ccccc1)([c]1ccccc1)[c]1ccccc1`, for which the AC50 is 95.2 nM (active).
As to `O=S(=O)(O)C(F)(F)C(F)(F)C(F)(F)C(F)(F)C(F)(F)C(F)(F)F`, the compound was classed as inactive.
`O=P(Oc1ccccc1)(Oc1ccccc1)Oc1ccccc1`: the call was inactive.

The term AC50 denotes the concentration giving half of the maximal activity seen.
